# Compound activity (PubChem BioAssay)
# Sfp inh: qHTS Assay for Inhibitors of Bacillus subtilis Sfp phosphopantetheinyl transferase (PPTase) | Biochemical Sfp PPTase activity, qHTS | Potency, µM, inactives show largest response in the series, negative = inhibition, most hits filed as inhibitors | 3.5% of 310,000 active;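 further: the enzyme is Sfp with the accession as filed and its product quenches rhodamine fluorescence; 0% = enzyme reaction without inhibitor and -100% = no enzyme wells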
#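 After 15 min at room temperature with compound, 15 nM Sfp received 5 uM rhodamine-CoA plus 12.5 uM BHQ-2-ybbR (50 mM Hepes pH 7.6, 10 mM MgCl2). Rate came from the fluorescence difference over 30 min, ex 525/em 598 nm.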
# JMJD2A Tudor inh: qHTS Assay for Inhibitors of JMJD2A-Tudor Domain; Lysine-specific demethylase 4A (Homo sapiens), O75164; AlphaScreen JMJD2A-Tudor / H3K4me3 peptide binding; Potency, µM (highest dose often 114 µM), for inactives: at the highest dose activity change, negative = inhibition, hits mostly inhibitors; 4.4% of 390,000 active; AID 504339, 2011; further: on the % scale 0 is the no-effect control and ±100 the full control effect; nearly all actives have a fitted effect of over 50% in size
# BAZ2B block: qHTS Assay for Inhibitors of BAZ2B; Bromodomain adjacent to zinc finger domain protein 2B (Homo sapiens), Q9UIF8; AlphaScreen BAZ2B-H3K14Ac peptide displacement; Potency, µM (top dose mostly 114 µM), for the others: top-dose activity change, negative = inhibition, actives largely listed as inhibitors; 4.4% of 360,000 active; further: on the % scale 0 is the no-effect control and ±100 the full control effect; nearly all actives have a fitted effect of over 60% in size
#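 Multi-concentration screen (max 110 uM) measuring displacement of acetylated histone H3 peptide from BAZ2B by AlphaScreen, using 50 nM protein, 50 nM peptide and 10 ug/mL streptavidin donor plus Ni-chelate acceptor beads.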
# HP1b binding inh: HTS for Inhibitors of HP1-beta Chromodomain Interactions with Methylated Histone Tails; Potency, µM (series often up to 114 µM), for inactives: at the top dose activity change, negative = inhibition, usual class: inhibitors; 0.56% of 390,000 active; Chromobox protein homolog 1 (Homo sapiens), P83916; AlphaScreen HP1-beta / biotin-H3K9me3 peptide binding; further: nearly all actives have a fitted effect of over 70% in size
# Target sequence (P83916 whole entry, looked up): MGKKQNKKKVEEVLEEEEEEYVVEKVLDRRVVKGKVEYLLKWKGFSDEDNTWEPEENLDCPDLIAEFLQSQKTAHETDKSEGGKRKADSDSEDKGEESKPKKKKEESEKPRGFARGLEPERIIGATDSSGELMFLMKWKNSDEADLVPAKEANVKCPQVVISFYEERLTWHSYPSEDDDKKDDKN
#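 Compound inhibition of the preformed complex between 50 nM HP1-beta and 50 nM biotinylated H3K9me3 peptide was read by AlphaScreen. Buffer was PBS pH 7.4 with 0.01% Tween-20. Incubations ran 30 min at room temperature, with 10 ug/mL donor/acceptor beads.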
# PLK1 PBD block: qHTS for Inhibitors of PLK1-PDB (polo-like kinase 1 - polo-box domain): Primary Screen; Serine/threonine-protein kinase PLK1 (Homo sapiens), P53350; Plk1 PBD binding of FITC phosphopeptide, fluorescence polarization; Potency, µM, for inactives: max response, negative = inhibition, usual class: inhibitors; 2.8% of 360,000 active; AID 720504, 2013; further: series mostly up to about 57 µM; on the % scale 0 is the no-effect control and ±100 the full control effect; nearly all actives have a fitted effect of over 65% in size
# Target sequence (P53350 whole entry, looked up, the tested form may be a part): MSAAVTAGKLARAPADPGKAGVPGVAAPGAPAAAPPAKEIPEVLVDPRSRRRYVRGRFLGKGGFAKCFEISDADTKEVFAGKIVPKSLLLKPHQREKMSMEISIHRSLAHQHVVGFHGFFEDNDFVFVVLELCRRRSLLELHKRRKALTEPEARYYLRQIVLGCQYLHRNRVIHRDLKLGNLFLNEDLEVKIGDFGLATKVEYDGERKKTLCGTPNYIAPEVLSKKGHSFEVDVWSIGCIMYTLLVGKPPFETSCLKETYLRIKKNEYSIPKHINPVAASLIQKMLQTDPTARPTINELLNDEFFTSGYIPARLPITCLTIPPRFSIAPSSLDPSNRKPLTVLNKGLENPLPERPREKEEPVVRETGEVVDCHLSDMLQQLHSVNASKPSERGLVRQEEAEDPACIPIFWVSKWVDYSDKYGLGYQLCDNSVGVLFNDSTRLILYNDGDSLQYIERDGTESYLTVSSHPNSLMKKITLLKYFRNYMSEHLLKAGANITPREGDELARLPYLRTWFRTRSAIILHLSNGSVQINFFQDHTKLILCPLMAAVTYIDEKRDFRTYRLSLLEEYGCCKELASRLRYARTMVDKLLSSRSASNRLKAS
# G9a block: qHTS Assay for Inhibitors of Histone Lysine Methyltransferase G9a | Histone-lysine N-methyltransferase EHMT2 (Homo sapiens), Q96KQ7 | G9a H3K9 monomethylation, AlphaScreen, 2 h | Potency, µM (doses to about 102 µM), for the others: at the top dose activity, negative = inhibition, hits mostly inhibitors | 8.8% of 350,000 active | AID 504332, 2011; further: on the % scale 0 is the no-effect control and ±100 the full control effect; nearly all actives have a fitted effect of over 75% in size
#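 Enzyme 20 nM + cpd, 15 min RT; add b-H3K9 pep 500 nM / SAM 20 uM; 2 h RT; anti-H3K9me1 Ab 0.5 ug/mL + SA donor / anti-rabbit acceptor beads 20 ug/mL each, 10 min; AlphaScreen read.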
# An asterisk follows results filed as active; ? = inconclusive; . = no result given; [ ] = dose if it differs, or a comment. The list is not random: actives were taken first. Their share in the collection is about 12%. The call rests on the fitted dose curve; in most records, active means well fitted curve in the direction sought with a large enough effect; inconclusive means small, poorly fitted or top-dose-only effect, or another doubt; inactive means no such curve, though single readings can be large; an effect the other way counts as inactive or inconclusive. Potency means the concentration at half of the fitted maximal effect.
SMILES,Sfp inh,JMJD2A Tudor inh,BAZ2B block,HP1b binding inh,PLK1 PBD block,G9a block
COCCNc1nc(C)nc2c1nc(-c1ccccc1)n2CCN1CCCC1,-0.5%,.,.,.,.,.
CC(C)n1c(O)c(N=NC(=O)Cc2csc(N3CCOCC3)n2)c2ccccc21,-2.3%,-25.2%,39.8µM*,19.1%,-1.4%,?
CC1CN(C(=O)COC(=O)c2ccc(N)c([N+](=O)[O-])c2)CC(C)O1 (centres undefined),-2.4%,-3.1%,4.3%,9.8%,-8.6%,15.6%
C=CCOn1c(-n2nc(C)cc2C)nc2ccccc2c1=O,8.1%,-3.7%,-9.6%,15.5%[57 µM],-16.7%,11.1%
COc1ccc(S(=O)(=O)Nc2ccc3c(c2)n(C)c(=O)n3C)cc1OC,21.8%,-4.3%,?,7.0%,-12.4%,26.2%
Cc1cccc(C)c1-n1c(C)cc(/C=N/NC(N)=S)c1C,?,50.1µM*,44.7µM*,-62.9%,-18.3%,50.1µM*
COc1ccc(/C=C/c2ccc(=O)n(Cc3ccccc3)n2)cc1,-26.6%,?,38.1%,49.8%,11.9µM*,16.3%
COc1ccccc1N1CCN(CC(O)COc2ccc(C)c(C)c2)CC1 (centres undefined),-3.4%,?,?,13.1%,-11.9%,-28.3%
CCCCCCn1c(=O)[nH]c2nc3cc(N)ccc3nc2c1=O,?,12.0%,1.0%,58.6%,?,39.8µM*
COc1cc(/C=C/C(=O)c2ccc(O)cc2O)ccc1O,-29.7%,.,.,.,.,.
COc1ccc(NC(=O)N2CC[C@@]3(CCCN(C(=O)c4cnccn4)C3)C2)cc1,15.4%,.,.,.,.,3.5%[12.7 µM]
COCCNCCCCOc1ccc(Br)cc1C,-20.2%,1.12µM*,50.1µM*,?,-17.3%,5.62µM*
CCOC(=O)C1CCCN(S(=O)(=O)c2ccc(N3CCCCS3(=O)=O)cc2)C1 (centres undefined),.,-0.7%,-9.1%,31.4%,.,-19.8%[12.7 µM]
CS(=O)(=O)c1ccc(Cl)c(NC(=O)Cc2ccccc2F)c1,16.0%,22.4µM*,-2.9%,-20.5%,26.7µM*,-33.4%
Cc1ccccc1NC(=S)NCCSc1ccc(Cl)cc1,21.6%,89.1µM*,?,7.3%,-6.6%,32.8%[59 µM]
CC1CCc2c(sc3nnn(CC(=O)Nc4c(C(C)C)cccc4C(C)C)c(=O)c23)C1 (centres undefined),.,-14.4%,-0.6%,8.0%,.,-5.0%[59 µM]
CC1CCc2c(sc3ncn(N)c(=N)c23)C1 (centres undefined),-12.1%,-13.2%[11.4 µM],-0.1%,18.5%,-26.4%,10.4%[12.7 µM]
Cc1oncc1C(=S)Nc1ccccc1,-24.8%,-11.3%,3.1%,-16.1%,26.7µM*,?
CC1=C(C)C(=O)C(N2CCOCC2)=CC1=O,13.9%,-26.6%,?,-3.3%,-11.7%,44.7µM*
Cc1ccc(NC(=O)Cn2cc3c(n2)CCC(C)C3)cc1C (centres undefined),.,-17.4%,2.4%,10.9%,.,-1.5%[59 µM]
CN(C)CCC(c1ccccc1)c1ccccn1 (centres undefined),-0.7%,-6.9%,?,19.2%,2.8%,-3.6%[59 µM]
Cc1cccc(C)c1NC(=S)/N=C/N(C)C,-1.1%,14.1µM*,-6.7%,-22.4%,?,-12.4%[59 µM]
Cc1cc(Cl)cc(C)c1OCCCCn1ccnc1,13.1%,?,-38.6%,26.6%,-1.2%,31.6µM*
Cc1ccccc1NC(=O)c1c(C)oc2ccc(O)c(CN3CCCC3)c12,.,-16.0%,-2.2%,11.9%,.,11.2%[59 µM]
Cc1ccc(C)c(Nc2nc3ccccc3[nH]2)c1,.,-14.4%,.,37.3%,-1.5%,.
SMILES,Sfp inh,JMJD2A Tudor inh,BAZ2B block,HP1b binding inh,PLK1 PBD block,G9a block
COc1ccc(N=C2C(=Nc3ccc(OC)cc3)N(c3ccc(OC)cc3)C(=S)N2c2ccccc2)cc1,-4.0%,?,2µM*,?,0.4%,?
Cn1c(SCC(=O)N2c3ccccc3Sc3ccccc32)nnc1-c1ccco1,-23.3%,-9.1%,-6.9%,37.6%,-4.7%,?
Cn1ncc(N=Cc2ccccc2)c1C(N)=O,-1.9%,1.6%,-2.8%,20.1%,1.4%,-45.6%[12.7 µM]
Cc1cc(N2CCOCC2)nc2ccc(NC(=S)NC(C)C)cc12,-14.5%,-1.0%,-11.4%,27.4%,-10.1%,70.8µM*
CNC(=S)Nc1ccc(OC)c(OC)c1,8.4%,-3.2%,-2.5%,23.6%,-5.7%,?
CCOC(=O)c1ccccc1NC(=O)Cc1c(C(=O)O)c(C)cn1C,.,-22.7%,-13.8%,9.4%,.,1.1%[59 µM]
CCOC(=O)c1[nH]c2ccccc2c1NC(=O)Nc1ccc(OC)cc1,-22.5%,-4.5%,11.9%,17.7%,-5.9%,50.1µM*
COc1cc(/C=C2\C(C)=C(C#N)c3nc(N)c(C#N)c(C)c32)ccc1OCC(=O)O,?,-31.2%,56.2µM*,5.9%,26.7µM*,25.1µM*
CC[C@H](C)[C@H](NC(=O)CNC(=O)[C@H](C)NC(=O)[C@H](C)N)C(=O)NCC(=O)N[C@H](C(=O)N[C@@H](CC(C)C)C(=O)N[C@H](C(=O)N[C@H](C(=O)O)C(C)C)[C@@H](C)O)[C@@H](C)CC,3.8%,.,.,.,.,.
CC1(C)OC[C@@H]2O[C@@]3(C(=O)O)OC(C)(C)O[C@@H]3[C@@H]2O1,-1.3%,.,.,.,.,-23.9%[12.7 µM]
CN(C(=O)c1cc(-c2ccccc2O)on1)c1ccccc1,.,-33.4%,-17.0%,8.5%,.,-6.6%[59 µM]
COc1ccc(/C=C2\SC(=S)N(CCCC(=O)N3CCOCC3)C2=O)cc1,.,50.1µM*,.,-36.3%,-9.5%,.
O=C(O)c1ccc(S(=O)(=O)N2CCCC2)cc1,3.6%,4.1%,-7.1%,49.4%,-6.0%,-2.2%
CCOc1cc2sc(N3CCC(C(=O)Nc4ccc(CC)cc4)CC3)nc2cc1Br,.,-17.1%,-11.2%,17.2%,.,4.8%[59 µM]
CCN(CC)S(=O)(=O)c1ccc(N2CC(C(=O)Nc3cccc(C(=O)NC4CC4)c3)CC2=O)cc1 (centres undefined),.,-12.4%,.,20.5%,-1.7%,.
CCc1cccc(NC(=O)CSc2nnc(Cc3ccc(OC)cc3)c(=O)[nH]2)c1,.,2.8%,9.5%,5.5%,-18.1%,50.1µM*
O=C(NC1CCCCC1)c1nn2c(C(F)(F)F)cc(-c3ccco3)nc2c1Br,50.1µM*,-6.9%,-2.0%,10.2%,-6.8%,?
CCOC(=O)c1c(NC(=O)CSc2nc3ccc(OC)cc3[nH]2)sc2c1CC(C)(C)NC2(C)C,.,?,-3.9%,-13.1%,0.5%,50.1µM*
